{"source": "PubChem BioAssay (Tox21)", "note": "Inconclusive results are not listed. A number with no mark means an inactive call. The source made the active and inactive calls. Calls follow the shape of the dose curve; as a rule, active = well fitted cell-killing curve with a large enough effect in the repeat runs; inconclusive = weak or mixed curves; inactive = flat fitted curve, though single readings scatter. % is scaled to controls: 0 for no effect and ±100 for the full control effect; potency is read from the fitted curve at half-maximal effect."}
{"assay": "qHTS RealTime-Glo MT Cell Viability Assay in HepG2 cells - 8 hour (AID 1224873); also: nearly all actives have a fitted effect of over 55% in size", "conditions": "RealTime-Glo luminescence; series mostly up to 76.8 µM; viability change, negative = cytotoxic: at the top concentration", "source_text": "National Center for Advancing Translational Sciences [NCATS]\nNIH Chemical Genomics Center [NCGC]\nU.S. Environmental Protection Agency [EPA]\nNational Institutes of Environmental Health Sciences [NIEHS]\nNational Toxicology Program [NTP]\nU.S. Food and Drug Administration [FDA]\nMeasure of cell viability is critical in the cell-base assay. Analysis of cell viability is necessary for the characterization of cell responses to cytotoxic drugs and environmental stress. A RealTime-Glo MT Cell Viability Assay to monitor cell viability in real time of continues cell culture during 40 hours of compound treatment was used to screen Tox21 10K library compounds in HepG2 cells. The RealTime-Glo MT Cell Viability Assay is a nonlytic, homogeneous, bioluminescent method to measure cell viability in real time using a simple, plate-based method. The assay involves adding NanoLuc luciferase and a cell-permeant prosubstrate to cells in culture. Viable cells reduce the proprietary prosubstrate to generate a substrate for NanoLuc luciferase. This substrate diffuses from cells into the surrounding culture medium, where it is rapidly used by the NanoLuc Enzyme to produce a luminescent signal. The signal correlates with the number of viable cells, making the assay well suited for cytotoxicity studies.\nTox21 Assay Protocol Summary:\nThe mixture of HepG2 cell suspension and reagents were dispensed at 600cells/6 ul/well in 1536-well tissue culture treated black solid bottom plates using a Multidrop dispenser. After the assay plates were incubated at a 37 C/5% CO2 incubator for 5 hours, 23 nL of compounds dissolved in DMSO, positive and negative controls was transferred to the assay plate by a pintool work station. The plates were incubated at 37 C for 40 hours. The luminescence intensity were measured at 0h, 8h, 16h, 24h, 32h and 40h time points using ViewLux plate reader during compound treatment."}
{"smiles": "O=C=NCc1cccc(CN=C=O)c1", "viability change, negative = cytotoxic": "3.05% [at 15.8 µM]"}
{"smiles": "CS(C)(=O)=O", "viability change, negative = cytotoxic": "-10.2%"}
{"smiles": "CCCOc1sc(C(=O)N2CCC(c3cc(CN)ccc3F)CC2)c(C)c1Br", "Potency": "31.8 µM (active)"}
{"smiles": "CO[Si](CCC1CCC2OC2C1)(OC)OC", "note": "(stereo not given)", "viability change, negative = cytotoxic": "4.02%"}
{"smiles": "N[C@@H](CSSC[C@H](N)C(=O)O)C(=O)O", "viability change, negative = cytotoxic": "3.56% [at 0.29 µM]"}
{"smiles": "C=C(C)C(=O)OCCC[Si](Cl)(Cl)Cl", "viability change, negative = cytotoxic": "-13.1%"}
{"smiles": "C/C=C/C=N/NC(=O)c1ccncc1", "viability change, negative = cytotoxic": "3.76% [at 35.3 µM]"}
{"smiles": "CC1=CCC(=O)O1", "viability change, negative = cytotoxic": "2.54%"}
{"smiles": "CCCN(CCc1cccs1)[C@H]1CCc2c(O)cccc2C1", "viability change, negative = cytotoxic": "-18.3% [at 35.3 µM]"}
{"smiles": "Clc1ccc(C(c2ccccc2Cl)C(Cl)Cl)cc1", "note": "(stereo not given)", "viability change, negative = cytotoxic": "-8.11% [at 35.3 µM]"}
{"smiles": "CN(C)CCN1CCOCC1", "viability change, negative = cytotoxic": "-10.9%"}
{"smiles": "C=C/C=C/C=C/CCCCC", "viability change, negative = cytotoxic": "-19.2% [at 15.8 µM]"}
{"smiles": "Clc1ccc(C(Cn2ccnc2)OCc2c(Cl)cccc2Cl)c(Cl)c1", "note": "(stereo not given)", "viability change, negative = cytotoxic": "-24.7% [at 35.3 µM]"}
{"smiles": "CC(=O)O[C@@H]1C[C@@H]2CC[C@@]1(C)C2(C)C", "viability change, negative = cytotoxic": "2.64%"}
{"smiles": "CCc1cccc(CC)c1NC(=O)C(=O)O", "viability change, negative = cytotoxic": "1.67%"}
{"smiles": "NC(=O)c1nc(-c2cccc(-c3cc(F)ccc3OCC(F)(F)C(F)(F)F)c2)n[nH]1", "viability change, negative = cytotoxic": "-24.1%"}
{"smiles": "CC(=O)Oc1ccc(C2(c3ccc(OC(C)=O)cc3)Oc3ccccc3NC2=O)cc1", "viability change, negative = cytotoxic": "-4.44% [at 35.3 µM]"}
{"smiles": "CC1CNCC(C)O1", "note": "(stereo not given)", "viability change, negative = cytotoxic": "2.42%"}
{"smiles": "CC(C)(C)c1n[nH]c(=O)n(N)c1=O", "viability change, negative = cytotoxic": "1.68%"}
{"smiles": "Oc1c(Br)cc(Br)c2cccnc12", "viability change, negative = cytotoxic": "-11.7% [at 35.3 µM]"}
{"smiles": "COc1cccc(OC)c1O", "viability change, negative = cytotoxic": "3.5%"}
{"smiles": "CCCCCCCCCCCCCOP(=O)(O)O", "viability change, negative = cytotoxic": "4.92%"}
{"smiles": "CCc1c(C(=O)O)c(=O)cnn1-c1ccc(Cl)cc1", "viability change, negative = cytotoxic": "-0.299%"}
{"smiles": "SCCCCCCCCS", "viability change, negative = cytotoxic": "1.29%"}
{"smiles": "Cc1cc(C)c(C=O)c(C)c1", "viability change, negative = cytotoxic": "-13.8%"}
{"smiles": "C=CCCCCCCC=C", "viability change, negative = cytotoxic": "-0.335%"}
{"smiles": "C/C=C/CO", "viability change, negative = cytotoxic": "1.32%"}
{"smiles": "CC(CN(C)C)CN1c2ccccc2CCc2ccccc21", "note": "(stereo not given)", "viability change, negative = cytotoxic": "-9.03% [at 35.3 µM]"}
{"smiles": "O=CC1CC1", "viability change, negative = cytotoxic": "1.43%"}
{"smiles": "CC1CCCNC1", "note": "(stereo not given)", "viability change, negative = cytotoxic": "-5.26%"}
{"smiles": "O=Cc1ccc(F)cc1", "viability change, negative = cytotoxic": "3.97%"}
{"smiles": "c1ccc(Nc2cccc3ccccc23)cc1", "viability change, negative = cytotoxic": "-17.3%"}
{"smiles": "CCN(CC)CCCN(c1ccccc1)C1Cc2ccccc2C1", "viability change, negative = cytotoxic": "-9.24% [at 35.3 µM]"}
{"smiles": "Cc1c(C)n(Cc2ccccc2)c2ccc(C(=O)OCCN(C)C)cc12", "viability change, negative = cytotoxic": "-23.6% [at 35.3 µM]"}
{"smiles": "C[C@@H]1CC[C@H]2C(C)(C)[C@H]3C[C@@]12CC[C@@]3(C)O", "viability change, negative = cytotoxic": "-11.5%"}
{"smiles": "CCCCCCCCCCCCCCCCCO", "viability change, negative = cytotoxic": "4.95% [at 15.8 µM]"}
{"smiles": "CCC1(c2cnc[nH]2)Cc2ccccc2C1", "viability change, negative = cytotoxic": "5.06% [at 35.3 µM]"}
{"smiles": "CC(C)=C1CC[C@@H](C)CC1=O", "viability change, negative = cytotoxic": "-2.79%"}
{"smiles": "CCCC(C)CCC(C)=O", "note": "(stereo not given)", "viability change, negative = cytotoxic": "4.39%"}
{"smiles": "c1cc[nH]c1", "viability change, negative = cytotoxic": "3.64%"}
